Read-out in assay [1]: Interleukin-1 alpha (IL1a), IL1A (gene 3552)
The assay is described as follows: BSK_BF4T_IL1a: BioMAP Diversity Plus: BF4T Assay for Interleukin-1 alpha (IL1a) Biomarker Activity (AID 2284264). The conditions noted are these: primary human bronchial epithelial cells with fibroblasts. In outline:
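Human bronchial epithelial cells co-cultured with dermal fibroblasts, dosed and read at 24 h. Secreted/surface IL-1α quantified by ELISA; gain-of-signal fitted relative to DMSO baseline. Parallel SRB total-protein staining tracked cytotoxicity.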

Read-out in the next assay: Decorin, DCN (gene 1634)
Nature of the assay: BSK_MyoF_Decorin: BioMAP Diversity Plus: MyoF Assay for Decorin Biomarker Activity (AID 2284265). To be noted: primary human lung fibroblasts. In outline: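 ELISA readout of decorin, 24 h post-dosing; primary human lung fibroblast (MyoF) culture; gain-of-signal fit vs DMSO baseline.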

Read-out in assay [2]: KRT18 (gene 3875)
Nature of the assay: BSK_BF4T_Keratin818: BioMAP Diversity Plus: BF4T Assay for Keratin 818 Biomarker Activity (AID 2284266). To be noted: primary human bronchial epithelial cells with fibroblasts. An outline of the steps: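 Co-culture of human bronchial epithelial cells and dermal fibroblasts, chemical exposure 24 h. Keratin 8/18 measured by ELISA; positive-direction fit vs DMSO. SRB total protein run in parallel cultures for cytotoxicity.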

The nature of assay [3]: BSK_MyoF_SRB: Viability Assessment in the BioMAP Diversity Plus: MyoF Assay (AID 2284267).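 Note: total protein by SRB absorbance in parallel cultures as cytotoxicity measure.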 The conditions noted are these: primary human lung fibroblasts. In outline: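 Human lung fibroblasts dosed with chemical and assessed 24 h later for overt cytotoxicity in parallel cultures. Total protein quantified by sulforhodamine B staining (0.1% SRB after 10% TCA fixation), read at 560 nm, analysed in positive direction versus DMSO baseline.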

Read-out in assay [4]: Matrix Metallopeptidase 1 (MMP1), MMP1 (gene 4312)
Nature of the assay: BSK_MyoF_MMP1: BioMAP Diversity Plus: MyoF Assay for Matrix Metallopeptidase 1 (MMP1) Biomarker Activity (AID 2284268). The conditions noted are these: primary human lung fibroblasts. An outline of the steps:
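Cells: human lung fibroblasts. Exposure: 24 h chemical dosing. Detection: ELISA for MMP1. Analysis: upward fitting against DMSO negative control.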

Read-out in assay [5]: TIMP metallopeptidase inhibitor 1 (TIMP1), TIMP1 (gene 7076)
Nature of the assay: BSK_MyoF_TIMP1: BioMAP Diversity Plus: MyoF Assay for TIMP metallopeptidase inhibitor 1 (TIMP1) Biomarker Activity (AID 2284269). To be noted: primary human lung fibroblasts. In outline: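 Primary human lung fibroblasts, MyoF multiplex system; chemical exposure 24 h; TIMP-1 by ELISA; positive fitting direction vs DMSO control.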

Read-out in assay [6]: Matrix Metallopeptidase 1 (MMP1), MMP1 (gene 4312)
Nature of the assay: BSK_BF4T_MMP1: BioMAP Diversity Plus: BF4T Assay for Matrix Metallopeptidase 1 (MMP1) Biomarker Activity (AID 2284270). The conditions noted are these: primary human bronchial epithelial cells with fibroblasts. In outline:
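Co-culture of human bronchial epithelial cells and dermal fibroblasts; MMP-1 levels measured by ELISA 24 hours after chemical dosing, relative to DMSO. Cytotoxicity checked in parallel cultures by SRB total-protein staining.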

Read-out in assay [7]: Matrix Metallopeptidase 3 (MMP3), MMP3 (gene 4314)
Nature of the assay: BSK_BF4T_MMP3: BioMAP Diversity Plus: BF4T Assay for Matrix Metallopeptidase 3 (MMP3) Biomarker Activity (AID 2284271). To be noted: primary human bronchial epithelial cells with fibroblasts. In outline: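 Co-culture of human bronchial epithelial cells and dermal fibroblasts dosed 24 h; MMP-3 measured by ELISA, positive-direction fit versus DMSO. Cytotoxicity tracked by SRB total-protein staining (560 nm) in parallel cultures.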

Read-out in assay [8]: Plasminogen Activator Inhibitor-1 (PAI1), SERPINE1 (gene 5054)
The assay is described as follows: BSK_BF4T_PAI1: BioMAP Diversity Plus: BF4T Assay for Plasminogen Activator Inhibitor-1 (PAI1) Biomarker Activity (AID 2284273). To be noted: primary human bronchial epithelial cells with fibroblasts. In outline: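 Co-culture of human bronchial epithelial cells and dermal fibroblasts exposed to compound for 24 h. PAI-1 measured by ELISA; activity fitted in positive direction versus DMSO. Parallel SRB staining assessed overt cytotoxicity.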

Read-out in assay [9]: Matrix Metallopeptidase 9 (MMP9), MMP9 (gene 4318)
The assay is described as follows: BSK_BF4T_MMP9: BioMAP Diversity Plus: BF4T Assay for Matrix Metallopeptidase 9 (MMP9) Biomarker Activity (AID 2284276). The conditions noted are these: primary human bronchial epithelial cells with fibroblasts. In outline: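 Co-culture of human bronchial epithelial cells and dermal fibroblasts dosed for 24 h; MMP-9 quantified by ELISA and fitted upward versus DMSO. Cytotoxicity monitored in parallel cultures by SRB total-protein staining at the biomarker time point.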

Read-out in assay [10]: Interleukin-8 (IL8), CXCL8 (gene 3576)
The assay is described as follows: BSK_IMphg_IL8: BioMAP Diversity Plus: IMphg Assay for Interleukin-8 (IL8) Biomarker Activity (AID 2284277). The conditions noted are these: primary human endothelial cells with macrophages. An outline of the steps:
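Co-culture of human venular endothelial cells and macrophages exposed to chemicals for 24 h; IL-8 quantified by ELISA and compared against the DMSO baseline, with SRB total-protein staining in parallel cultures for cytotoxicity.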

Read-out in assay [11]: Interferon-inducible T-cell alpha chemoattractant (ITAC), CXCL11 (gene 6373)
Nature of the assay: BSK_BE3C_ITAC: BioMAP Diversity Plus: BE3C Assay for Interferon-inducible T-cell alpha chemoattractant (ITAC) Biomarker Activity (AID 2284279). To be noted: primary human bronchial epithelial cells. In outline:
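Steps: dose human bronchial epithelial cells with chemical; incubate 24 h; measure I-TAC by ELISA; fit endpoint in positive direction against DMSO control. Cytotoxicity was checked in parallel cultures by SRB staining at harvest.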

Read-out in assay [12]: KRT18 (gene 3875)
The assay is described as follows: BSK_BE3C_Keratin818: BioMAP Diversity Plus: BE3C Assay for Keratin 818 Biomarker Activity (AID 2284282). The conditions noted are these: primary human bronchial epithelial cells. An outline of the steps:
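Human primary bronchial epithelial cells in the BE3C system were exposed to test chemical for 24 h, then Keratin 8/18 was quantified by ELISA. Activity was fitted in the positive direction against DMSO as negative control and baseline.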

Read-out in assay [13]: Interleukin-8 (IL8), CXCL8 (gene 3576)
The assay is described as follows: BSK_BF4T_IL8: BioMAP Diversity Plus: BF4T Assay for Interleukin-8 (IL8) Biomarker Activity (AID 2284263). The conditions noted are these: primary human bronchial epithelial cells with fibroblasts. In outline:
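Human bronchial epithelial cells with dermal fibroblasts co-culture; IL-8 measured by ELISA 24 hours after dosing, fitted vs DMSO. Cytotoxicity tracked in parallel cultures by SRB total-protein staining.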

Read-out in assay [14]: Tissue plasminogen activator (tPA), PLAT (gene 5327)
The assay is described as follows: BSK_BF4T_tPA: BioMAP Diversity Plus: BF4T Assay for Tissue plasminogen activator (tPA) Biomarker Activity (AID 2284272). The conditions noted are these: primary human bronchial epithelial cells with fibroblasts. In outline:
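tPA level quantified by ELISA at 24 h post-treatment in bronchial epithelial/dermal fibroblast co-cultures, gain of signal scored against DMSO baseline. Parallel cultures stained with 0.1% SRB (560 nm) to flag overt cytotoxicity.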

Read-out in assay [15]: Intercellular Adhesion Molecule 1 (ICAM1), ICAM1 (gene 3383)
The assay is described as follows: BSK_BE3C_ICAM1: BioMAP Diversity Plus: BE3C Assay for Intercellular Adhesion Molecule 1 (ICAM1) Biomarker Activity (AID 2284278).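 Note: cell-surface ICAM-1 protein level quantified by ELISA.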 To be noted: primary human bronchial epithelial cells. In outline:
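Primary human bronchial epithelial cells were exposed to compound for 24 h, after which cell-surface ICAM-1 was quantified by ELISA. Activity was fitted in the gain-of-signal direction against DMSO as negative control and baseline.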

Read-out in assay [16]: Interleukin-8 (IL8), CXCL8 (gene 3576)
Nature of the assay: BSK_BE3C_IL8: BioMAP Diversity Plus: BE3C Assay for Interleukin-8 (IL8) Biomarker Activity (AID 2284280). To be noted: primary human bronchial epithelial cells. An outline of the steps:
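IL-8 signal gain, normalised to DMSO vehicle, was scored after a 24 h chemical exposure of primary human bronchial epithelial cells, with detection by ELISA.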

Assay [17] is described as follows: BSK_BF4T_SRB: Viability Assessment in the BioMAP Diversity Plus: BF4T Assay (AID 2284274). To be noted: primary human bronchial epithelial cells with fibroblasts. An outline of the steps:
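Co-culture of human bronchial epithelial cells and dermal fibroblasts (BioMAP BF4T) exposed 24 h. Total protein by sulforhodamine B staining (0.1% SRB after 10% TCA fixation, 560 nm) in parallel cultures; fitted vs DMSO.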

Read-out in assay [18]: Epidermal growth factor receptor (EGFR), EGFR (gene 1956)
Nature of the assay: BSK_BE3C_EGFR: BioMAP Diversity Plus: BE3C Assay for Epidermal growth factor receptor (EGFR) Biomarker Activity (AID 2284281). The conditions noted are these: primary human bronchial epithelial cells. In outline:
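Compound is added to human bronchial epithelial cells, cells incubate 24 h, then EGFR is detected by ELISA. Values reflect positive-direction fitting relative to DMSO.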

Drawing on PubChem BioAssay (EPA / NIEHS), this text covers outcome and AC50 for 6 molecules.

“And” between values parts separate entries of the source, which are not always exact repeats. Equal values may be shown once. A structure can be active in one record and inactive in another. The source made the active and inactive calls. Rule for the calls: active = hit-call score of the fitted dose curve at least 0.9, where 1 is the maximum; inactive = score below 0.9.

Turning to `FC(F)(F)C(F)(F)C(F)(F)C(F)(F)C(F)(F)C(F)(F)C(F)(F)C(F)(F)CCS`, the outcome was “inactive” in assay [1]; “inactive” with Decorin, DCN (gene 1634); “inactive” in the assay with KRT18 (gene 3875) [2]; “inactive” in assay [3]; “inactive” in assay [4]; “inactive” in [5]. The outcome in assay [6], in assay [7], in assay [8], in assay [9], in [10] and in assay [11] was inactive. Besides, the outcome with KRT18 (gene 3875) [12] was inactive.
Turning to `O=C(O)C(F)(OC(F)(F)C(F)(OC(F)(F)C(F)(OC(F)(F)C(F)(F)C(F)(F)F)C(F)(F)F)C(F)(F)F)C(F)(F)F` (stereo not drawn), the outcome in assay [13] is “inactive”; in [1] it was “inactive”; in the assay with Decorin, DCN (gene 1634), “inactive”; with KRT18 (gene 3875) [2] it was “inactive”; in assay [3] it was “inactive”; in assay [4], “inactive”. Also, the result in assay [5], in [6], in [14], in assay [8], in [9] and in assay [10] was inactive. Also, the outcome (in [15]; in assay [11]; in [16]; with KRT18 (gene 3875) [12]) was inactive.
On to `CCO[Si](CCC(F)(F)C(F)(F)C(F)(F)C(F)(F)C(F)(F)C(F)(F)F)(OCC)OCC`, for which the outcome in [13] is “inactive”; in assay [1] it was “inactive”; with Decorin, DCN (gene 1634), “inactive”; with KRT18 (gene 3875) [2], “inactive”; in assay [3], “inactive”; in assay [4], “inactive”. The result in assay [5], in assay [6], in [14], in assay [8], in assay [9] and in assay [10] was inactive. In addition, the result (in [11]; in assay [16]; with KRT18 (gene 3875) [12]) was inactive.
Turning to `FC(F)(F)C(F)(F)C(F)(F)C(F)(F)C(F)(F)C(F)(F)C(F)(F)Br`, the outcome is “inactive” in [13]; “inactive” in [1]; “inactive” in the assay with Decorin, DCN (gene 1634); “inactive” in the assay with KRT18 (gene 3875) [2]; “inactive” in [3]; “inactive” in assay [4]. The result in [5], in [6], in assay [7], in [8], in assay [17] and in assay [9] was inactive. Also, the result (in [10]; in assay [11]; in assay [18]; in the assay with KRT18 (gene 3875) [12]) was inactive.
Usually AC50 stands for the concentration giving half of the maximal activity seen. Consider `O=C(O)C(F)(F)C(F)(F)C(F)(F)C(F)(F)C(F)(F)C(F)(F)C(F)(F)C(F)(F)C(F)(F)C(F)F`, for which the AC50 is 38.8 µM (active) and 20.5 µM (active) in assay [1]; 22.7 µM (active) and 30 µM (active) with KRT18 (gene 3875) [2]; 21.3 µM (active) and 21.9 µM (active) in assay [3]; 50.9 µM (active) in [5]; 49.7 µM (active) in assay [6]; 39.7 µM (active) and 30 µM (active) in assay [8]. The AC50 in [9] is 21.4 µM (active) and 15.7 µM (active); in assay [11], 9.92 µM (active) and 11.3 µM (active); with KRT18 (gene 3875) [12], 19.6 µM (active) and 10.5 µM (active). Further, the outcome in the assay with Decorin, DCN (gene 1634) is “inactive”; in assay [4], “inactive”; in assay [5], “inactive”; in [6], “inactive”; in [10] it was “inactive”; in assay [16], “inactive”.
For the molecule `O=P(O)(O)OCCC(F)(F)C(F)(F)C(F)(F)C(F)(F)C(F)(F)C(F)(F)F`, the outcome in [1] is “inactive”; in the assay with Decorin, DCN (gene 1634), “inactive”; with KRT18 (gene 3875) [2], “inactive”; in assay [3], “inactive”; in [4] it was “inactive”; in [5], “inactive”. The result in assay [6], in assay [7], in assay [8], in assay [9], in assay [10] and in assay [11] was inactive. Moreover, in the assay with KRT18 (gene 3875) [12], the result was inactive.
